D2 PAM-1 – positive allosteric modulators of human D2 dopamine receptor; P14416; HEK293 T-REx D2, calcium flux, EC20 dopamine potentiation; potentiation, % at 10 µM; AID 485347; 340,000 tested, 0.34% active;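 active = potentiation over 3 SD above the plate norm, cut at about 30% in these data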
Target sequence (P14416 whole entry, looked up): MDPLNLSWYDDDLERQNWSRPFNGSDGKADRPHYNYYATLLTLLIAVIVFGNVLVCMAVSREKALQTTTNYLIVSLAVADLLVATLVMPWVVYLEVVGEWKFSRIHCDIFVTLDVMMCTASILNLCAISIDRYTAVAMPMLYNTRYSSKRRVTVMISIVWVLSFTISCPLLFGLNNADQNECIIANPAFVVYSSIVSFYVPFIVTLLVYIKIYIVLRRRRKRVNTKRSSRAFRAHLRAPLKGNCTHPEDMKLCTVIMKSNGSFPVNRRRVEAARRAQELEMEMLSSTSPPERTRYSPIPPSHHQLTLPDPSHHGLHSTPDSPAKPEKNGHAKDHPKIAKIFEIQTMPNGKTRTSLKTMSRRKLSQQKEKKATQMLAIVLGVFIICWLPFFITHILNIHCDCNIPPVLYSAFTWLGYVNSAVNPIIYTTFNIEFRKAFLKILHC
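Potentiation of an EC20 dopamine calcium response measured kinetically over 180 s, after a preceding 180 s compound-only read flagging agonists. Cells: inducible Hek293 Trex D2 line, 4000/well, cultured overnight at 30 C before dye loading.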
D2 ag-1 – agonists of human D2 dopamine receptor (beta-arrestin). DiscoveRx PathHunter D2 beta-arrestin, luminescence, 90 min; 100% = 57 uM dopamine signal. AID 624465. 360,000 tested, 0.084% active. activation, % (test concentration not listed). P14416; in the data active = activation above about 40%; inconclusive = between about 15% and that limit
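Agonist mode: compounds alone added to overnight-plated D2 PathHunter cells for 90 min at 37 C, with 57 uM final dopamine (EC100) defining full response. Beta-arrestin recruitment detected by chemiluminescent reagent, read after 1 h at ambient temperature.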
D2 ag-2 – D2 dopamine receptor (human) agonism; P14416; HEK293 T-REx D2 cells, calcium flux agonist mode; activation, % at 2 µM; 340,000 tested, 0.53% active; AID 485358;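 active = activation over 3 SD above normal in the single-dose calcium agonist read, cut at about 30% in these data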
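Tetracycline-induced HEK293 T-REx cells with force-coupled D2 receptor, plated overnight at 30 C, loaded with no-wash calcium dye. After a 10 s baseline, compound was pin-added and calcium flux read kinetically for 180 s; calcium rises flagged agonists.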
D2 PAM-2 – potentiates the human D2 dopamine receptor allosterically | P14416 | DiscoveRx D2 beta-arrestin cells, luminescence, 90 min; 100% = 57 uM dopamine signal | potentiation, % (concentration not given with the values) | 360,000 tested, 0.23% active | AID 624464; in the data active = potentiation above about 50%; inconclusive = mostly about 30% to 49%
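PathHunter beta-arrestin assay in DiscoveRx D2 cells. Compounds were added with an EC20 of dopamine (50 nM final) for 90 min at 37 deg C. Luminescence was read 1 h after detection reagent, with 57 uM dopamine as the EC100 control.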
D2 antagonist – antagonizes the human D2 dopamine receptor | 340,000 tested, 2% active | AID 485344 | inhibition, % at 10 µM | HEK293 TREx D2 cells, calcium flux, dopamine EC80 | P14416; in the data active = inhibition above about 30%; inactive = below that, where a call was filed
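Antagonism is scored as inhibition of an EC80 dopamine-evoked calcium signal in a force-coupled, tetracycline-inducible HEK293 T-REx D2 line, with compound present 180 s before agonist.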
Numbers stand for hits. In the library only some 2.4% were active in any assay of this set; here they are far more common.

Cn1c2ccc(F)cc2c2nnc(SCCN3CCOCC3)nc21 was read as D2 PAM-1 inactive, D2 ag-1 inactive, D2 ag-2 inactive, D2 PAM-2 inactive and D2 antagonist 35.3.
For Cc1cccc(CCNC(=O)C2CCCN(c3ncnc4c3nc3n4CCCCC3)C2)c1 (stereo not given) the results were D2 PAM-1 inactive, D2 ag-1 inactive, D2 ag-2 inactive, D2 PAM-2 inactive and D2 antagonist inactive.
Screening CCOC(=O)N1CCN(C(=O)CSc2nnc(COc3ccccc3)o2)CC1 returned D2 PAM-1 inactive, D2 ag-1 inactive, D2 ag-2 inactive, D2 PAM-2 inactive and D2 antagonist inactive.
COc1cc(CN2CCNC(=O)C2CC(=O)N(Cc2nccn2C)C(C)C)cc(OC)c1 (stereo not given) was read as D2 PAM-1 inactive, D2 ag-1 inactive, D2 ag-2 inactive, D2 PAM-2 inactive and D2 antagonist inactive.
`Cn1c(CN2CCCCC2)nc2cc(NS(=O)(=O)c3ccc(F)cc3)ccc21` gave D2 PAM-1 inactive, D2 ag-1 inactive, D2 ag-2 inactive, D2 PAM-2 inactive and D2 antagonist 74.4.
`CCc1cc(C(=O)OC)c(NC(=O)CC2SC(N)=NC2=O)s1` (stereo not given) gave D2 PAM-1 inactive, D2 ag-1 inactive, D2 ag-2 inactive, D2 PAM-2 inactive and D2 antagonist 31.0.
`COC(=O)c1ccc(NC(=O)c2cn(-c3ccccc3)nc2-c2ccncc2)cc1` gave D2 PAM-1 inactive, D2 ag-1 inactive, D2 ag-2 inactive, D2 PAM-2 inactive and D2 antagonist 91.
CCn1c(SCC(=O)N/N=C/c2ccc(C)o2)nnc1-c1ccccc1 was read as D2 PAM-1 inactive, D2 ag-1 inactive, D2 ag-2 inactive, D2 PAM-2 inactive and D2 antagonist 56.8.
For CCOc1ccc(N(CC(=O)NC(C)CC)S(C)(=O)=O)cc1 (stereo not given) the results were D2 PAM-1 inactive, D2 ag-1 inactive, D2 ag-2 inactive, D2 PAM-2 inactive and D2 antagonist 37.6.
`COc1ccc(NC(=O)CN(C)C(=O)CCSc2ccc(F)cc2)cc1` gave D2 PAM-1 inactive, D2 ag-1 inactive, D2 ag-2 inactive, D2 PAM-2 inactive and D2 antagonist 34.
For COc1ccc(Cl)cc1NC(=O)c1cn(C2CCCC2)c(=O)c2c1c1ccccc1n2C the results were D2 PAM-1 inactive and D2 ag-2 inactive.
Screening COc1ccc(NC(=O)c2ccc3c(c2)OCO3)cc1Cl returned D2 PAM-1 inactive, D2 ag-1 inactive, D2 ag-2 inactive, D2 PAM-2 inactive and D2 antagonist 39.
For COc1ccc(NS(=O)(=O)c2ccc(C)c(C(=O)NC3CCN(Cc4ccccc4)CC3)c2)cc1 the results were D2 PAM-1 inactive, D2 ag-1 inactive, D2 ag-2 inactive, D2 PAM-2 inactive and D2 antagonist inactive.
For COc1ccc(OCC(=O)NCCCN2CCOCC2)cc1 the results were D2 PAM-1 inactive, D2 ag-1 inactive, D2 ag-2 inactive, D2 PAM-2 inactive and D2 antagonist 31.7.
For O=C(CSc1ccc2c(c1)OCCO2)Nc1cccnc1Cl the results were D2 PAM-1 inactive, D2 ag-1 inactive, D2 ag-2 inactive, D2 PAM-2 inactive and D2 antagonist inactive.
`CCOC(=O)c1cccc(NC(=O)C2CCN(S(=O)(=O)c3ccc4c(c3)oc(=O)n4C)CC2)c1` gave D2 PAM-1 inactive.
For Cc1cccc(N2CCN(CC(O)COc3ccccc3Cl)CC2)c1 (stereo not given) the results were D2 PAM-1 inactive, D2 ag-1 inactive, D2 ag-2 inactive, D2 PAM-2 inactive and D2 antagonist 71.1.
Screening O=C(CCN1CCN(S(=O)(=O)c2ccc(Cl)cc2)CC1)Nc1ccc(F)cc1 returned D2 PAM-1 inactive, D2 ag-1 inactive and D2 PAM-2 inactive.
Screening CCO[C@H]1OC(C(=O)O)=C[C@@H](c2csc3ccccc23)[C@@H]1CCCO returned D2 PAM-1 inactive, D2 ag-1 inactive, D2 ag-2 inactive, D2 PAM-2 inactive and D2 antagonist 31.6.
`O=C(CC1C(=O)NCCN1C(=O)Nc1ccccc1)Nc1ccc(F)cc1` (stereo not given) gave D2 PAM-1 inactive, D2 ag-1 inactive, D2 ag-2 inactive, D2 PAM-2 inactive and D2 antagonist inactive.
`Cc1ccc(NC(=O)CN(C)S(=O)(=O)c2ccc3c(c2)n(C)c(=O)c(=O)n3C)c(C)c1` gave D2 PAM-1 inactive, D2 ag-1 inactive, D2 ag-2 inactive, D2 PAM-2 inactive and D2 antagonist inactive.
For COc1ccc2c3c(cccc13)C(=O)CC2 the results were D2 PAM-1 inactive, D2 ag-1 inactive, D2 ag-2 49, D2 PAM-2 inactive and D2 antagonist inactive.
Cc1ccc(/C=N/NC(=O)c2nn(C)cc2Cl)cc1 was read as D2 PAM-1 inactive, D2 ag-1 inactive, D2 ag-2 inactive, D2 PAM-2 inactive and D2 antagonist inactive.
`CN1CCN(Cc2c(C#N)c3ccccc3n2C)CC1` gave D2 PAM-1 inactive, D2 ag-1 inactive, D2 ag-2 inactive, D2 PAM-2 inactive and D2 antagonist inactive.
`Cc1ccc(NC(=O)CC2S/C(=N/N=C/c3ccco3)NC2=O)cc1Cl` (stereo not given) gave D2 PAM-1 inactive, D2 ag-1 inactive, D2 ag-2 inactive, D2 PAM-2 inactive and D2 antagonist 32.7.
CC(=O)N1CCN(C(=O)c2cccc(S(=O)(=O)Nc3c(C)n(C)n(-c4ccccc4)c3=O)c2)CC1 was read as D2 PAM-1 inactive, D2 ag-1 inactive, D2 ag-2 inactive, D2 PAM-2 inactive and D2 antagonist 51.1.
For Cc1cc2ccccc2c(=O)n1CC(=O)NCC(=O)N1CCN(c2ccccc2)CC1 the results were D2 PAM-1 inactive, D2 ag-1 inactive, D2 ag-2 inactive, D2 PAM-2 inactive and D2 antagonist 64.
For COc1c(F)c(F)c(C(=O)O)c(Nc2ccc(C)cc2)c1F the results were D2 PAM-1 inactive, D2 ag-1 inactive, D2 ag-2 inactive, D2 PAM-2 inactive and D2 antagonist inactive.
For CCCC(=O)N1CCc2cc(-c3nc(N)sc3C)ccc21 the results were D2 PAM-1 inactive, D2 ag-1 inactive, D2 ag-2 inactive, D2 PAM-2 inactive and D2 antagonist inactive.
`N#Cc1c(N2CCN(c3ccc([N+](=O)[O-])cc3)CC2)[n+](=O)c2ccc(Cl)cc2n1[O-]` gave D2 ag-1 inconclusive and D2 PAM-2 inactive.
COc1cccc(NC(=O)c2cn(C3CCCCC3)c(=O)c3c2c2ccccc2n3C)c1 was read as D2 PAM-1 inactive and D2 ag-2 inactive.
`CCOC(=O)CNC(=O)c1cc(OC)cc(OC)c1` gave D2 ag-1 inactive, D2 ag-2 inactive, D2 PAM-2 inactive and D2 antagonist 38.6.
CCCc1nnc(SCC(=O)N2CCCC2)n1Cc1ccco1 was read as D2 PAM-1 inactive, D2 ag-1 inactive, D2 ag-2 39.9, D2 PAM-2 inactive and D2 antagonist inactive.
For Oc1ccc(Nc2nc3ccccc3n3cnnc23)cc1 the results were D2 PAM-1 inactive and D2 ag-2 inactive.
Screening CC(C)N=c1scc(-c2cccs2)n1/N=C/c1ccc(O)c(O)c1O returned D2 PAM-1 inactive, D2 ag-1 inconclusive, D2 ag-2 inactive, D2 PAM-2 55 and D2 antagonist inactive.
